Assay results as given in the supplement of paper PMC7184167.
Structures can show the parent of a compound that is named as a salt.

These compounds were tested on replication-induced senescent mouse newborn dermal fibroblasts (NBF) (assay: relative cell viability of senescent cells (fraction); higher = less killing of senescent cells). Conditions: 1 µM; 3 days.
Method: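 Replication-induced senescent newborn mouse skin fibroblasts (NBFs) in 24-well plates were treated with a Selleck FDA-approved drug library at 1 µM for 3 days.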
`COc1ccc([C@@H]2Sc3ccccc3N(CCN(C)C)C(=O)[C@@H]2OC(C)=O)cc1` [Diltiazem HCl] gave a relative cell viability of 1.09. Compound `CCC(C)(C)c1ccc(CC(C)CN2C[C@@H](C)O[C@@H](C)C2)cc1` (stereo not given in full) [Amorolfine HCl] has a relative cell viability of 1.09. Work on `O=C(C1CCCCC1)N1CC(=O)N2CCc3ccccc3C2C1` (stereo not given) [Praziquantel] yielded a relative cell viability of 1.07. With `CN(C)CCC(c1ccc(Cl)cc1)c1ccccn1` (stereo not given) [Chlorpheniramine Maleate] the relative cell viability was 0.208. `COC(=O)C1=C(C)NC(C)=C(C(=O)OC)C1c1ccccc1[N+](=O)[O-]` [Nifedipine] gave a relative cell viability of 1.01. In the case of `Cn1c(=O)c2nc[nH]c2n(C)c1=O` [Theophylline], the relative cell viability is reported as 0.828. For `O=S(=O)(O)CCS` [Mesna], the relative cell viability was 1.04. Work on `Clc1ccc(CCC(Cn2ccnc2)Sc2c(Cl)cccc2Cl)cc1` (stereo not given) [Butoconazole nitrate] yielded a relative cell viability of 1.14. In the case of `O=C(c1cc(Cc2n[nH]c(=O)c3ccccc23)ccc1F)N1CCN(C(=O)C2CC2)CC1`, the relative cell viability is reported as 1.09. For `CN1CCC(=C2c3ccccc3CCc3sccc32)CC1` [Pizotifen Malate], the relative cell viability was 0.0212. `Nc1nc(=O)n([C@@H]2CS[C@H](CO)O2)cc1F` [Emtricitabine] showed a relative cell viability of 1.04. Compound `CCOC(=O)c1ccc(C#Cc2ccc3c(c2)C(C)(C)CCS3)nc1` [Tazarotene] has a relative cell viability of 1.23. Work on `Nc1nc2c(ncn2COC(CO)CO)c(=O)[nH]1` [Ganciclovir] yielded a relative cell viability of 0.995. Compound `Nc1nc(=O)[nH]cc1F` [Flucytosine] has a relative cell viability of 0.996. `CC(=O)Nc1ccc(O)cc1` [Acetaminophen] was tested, and the relative cell viability was 0.803. With `Cc1ccc(C(=O)Nc2ccc(CN3CCN(C)CC3)c(C(F)(F)F)c2)cc1C#Cc1cnc2cccnn12` the relative cell viability was 0.964. `CCOc1cc(CC(=O)N[C@@H](CC(C)C)c2ccccc2N2CCCCC2)ccc1C(=O)O` [Repaglinide] was tested, and the relative cell viability was 0.978. Work on `C[C@@H](O[C@H]1OCCN(Cc2n[nH]c(=O)[nH]2)[C@H]1c1ccc(F)cc1)c1cc(C(F)(F)F)cc(C(F)(F)F)c1` [Aprepitant] yielded a relative cell viability of 1.08. For `CC1(C)O[C@@H]2C[C@H]3[C@@H]4CCC5=CC(=O)C=C[C@]5(C)[C@H]4[C@@H](O)C[C@]3(C)[C@]2(C(=O)CO)O1` [Desonide], the relative cell viability was 1.14. In the case of `CC(=O)O[C@H]1C(=O)[C@@]2(C)[C@H]([C@H](OC(=O)c3ccccc3)[C@]3(O)C[C@H](OC(=O)[C@H](O)[C@@H](NC(=O)c4ccccc4)c4ccccc4)C(C)=C1C3(C)C)[C@]1(OC(C)=O)CO[C@@H]1C[C@@H]2O` [Paclitaxel], the relative cell viability is reported as 0.398. `COc1ccc2[nH]cc(CCNC(C)=O)c2c1` [Melatonin] showed a relative cell viability of 1.05. `NS(=O)(=O)Cc1noc2ccccc12` [Zonisamide] gave a relative cell viability of 1.11. `Nc1ccc(S(=O)(=O)Nc2ncccn2)cc1` [Sulfadiazine] showed a relative cell viability of 1.11. Compound `C=C1/C(=C\C=C2/CCC[C@]3(C)[C@@H]([C@H](C)/C=C/[C@H](C)C(C)C)CC[C@@H]23)C[C@@H](O)C[C@@H]1O` [Doxercalciferol] has a relative cell viability of 1.22. With `COCCOC(=O)C1=C(C)NC(C)=C(C(=O)OC(C)C)C1c1cccc([N+](=O)[O-])c1` (stereo not given) [Nimodipine] the relative cell viability was 1.15. Work on `NC(=O)c1ncn([C@@H]2O[C@H](CO)[C@@H](O)[C@H]2O)c1N` [AICAR (Acadesine)] yielded a relative cell viability of 1.02. `N=C(N)NC(=O)c1nc(Cl)c(N)nc1N` [Amiloride HCl] showed a relative cell viability of 0.768. Work on `Clc1ccc(C(c2ccccc2Cl)C(Cl)Cl)cc1` (stereo not given) [Mitotane] yielded a relative cell viability of 1.16. In the case of `CN(C)CC/C=C1/c2ccccc2Sc2ccc(Cl)cc21` [Chlorprothixene], the relative cell viability is reported as 1.1. `COc1ccccc1OCCNCC(O)COc1cccc2[nH]c3ccccc3c12` (stereo not given) [Carvedilol] was tested, and the relative cell viability was 1.14. For `C[C@@H]1C/C=C/C=C/C=C/C=C/[C@H](O[C@@H]2O[C@H](C)[C@@H](O)[C@H](N)[C@@H]2O)C[C@@H]2O[C@](O)(C[C@@H](O)C[C@H]3O[C@@H]3/C=C/C(=O)O1)C[C@H](O)[C@H]2C(=O)O` [Natamycin], the relative cell viability was 0.0794. `CCCc1nc2c(C)cc(-c3nc4ccccc4n3C)cc2n1Cc1ccc(-c2ccccc2C(=O)O)cc1` [Telmisartan] gave a relative cell viability of 1.15. `Nc1ncn([C@H]2C[C@H](O)[C@@H](CO)O2)c(=O)n1` [Decitabine] showed a relative cell viability of 0.211. In the case of `O=C(O)CSCC(=O)NC1CCSC1=O` (stereo not given) [Erdosteine], the relative cell viability is reported as 0.979. For `CC1COc2c(N3CCN(C)CC3)c(F)cc3c(=O)c(C(=O)O)cn1c23` (stereo not given) [Ofloxacin], the relative cell viability was 1.
